Results taken from the supplement of paper PMC6555819.

system: THRa:RXRa (NR concentration 90 nM, RXRa partner concentration 90 nM); test: PBM binding z-score (relative to random genomic background probes); higher = stronger binding; sequences stand for … in GC…GCGATTGACAGCGTAGAATGAAGG
Method in brief: (§1)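 Random background probes are the reference for binding z-scores. These scores derive from regression-normalized fluorescence on custom Agilent 4×180K protein-binding microarrays incubated 1 h with ligand-free nuclear receptor dimers. Binding was detected with antibodies against each partner (one per run).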

Sequence | PBM binding z-score
AATACAGGATCATCGTAGGCCAGAGTACGCACAG | 1.59
CCTGCTGGGCCAAAAAGGTCATTGATGCCGATAA | 3.12
ATACCAAGGTGATCGCGAGGTCGTTGATACTAAC | 3.11
AGTCATAGTTCAGGACGAGGTAACGTAAAGCACG | 3.35
ATCGAAAGGTGGTGAGGTGAGTATACAGAAAGGC | 1.8
CTCGAAAGGTCGGTTGAGGAGAGTATACGGATAA | 4.2
CCGAGTAGCTTATGGGGCATTCAGGCAACGGTGA | -0.153
ATATGTAGGTTATCGGGTCGTTCAGTTTGCGCAT | 1.93
GATACCGGGTCAAGGCCAGAGTACGCGTATTGAT | 3.49
ACTAGCAGGACAAGTTTGGGTCACTCAAACAAAG | 2.62
CGTCCAATGTCAGCAGGTCAGTGAAAGCGACGTG | 1.31
CTCGAAAGGTCGTACTCAGGTGAGTATACCAAAC | 3.89
ACTATTAGTTGAGACGAGGGAAACCGATAGGTTG | 0.35
CGTCCAAGGTCATAGGAGGTCAGTGAAGACAGAT | 5.42
GCATAAAGGTAATACAAGGTGAAAGTCCGATTGT | 4.64
CTCGAAAGGTCTTGCTCAGGTGAGTATACCAAAC | 2.67
CCTAGCAGGCCAGGGTCACACAAGCATTTCGCTT | 3.45
ATCTCTAGGTAAAAGTTCAGCGAATCCCGAGGAT | 1.58

system: THRa homodimer (NR concentration 90 nM); test: as above
Method in brief: as §1

Sequence | PBM binding z-score
CGAACTAGGTCAAGGACAGTTAATCTCCGCACGC | 2.12
ACTATGAGTTGACTTAGGGCAACCGATACGACGC | 0.414
CGGCCTAGGTCAGGGCCAGTATAGGAGGAACGTT | 0.0895
CGAACTAGGGCATGAGTTGATAGCAAATGCCGAT | -0.493
GATACAGGGTCAAGGCCAGAGAACGCGTATTGAT | 1.3
TCTATTAGTTGATTTGGGCAACCGAAACAGCGGA | 0.427
GAATATAGGTAATACAAGGTGAAAGTCCGATTGT | 1.38
CCTACTAGGCCAAAAAGGTCATTGATGCCGATAA | 0.809
CAAACTAGGTCAACGTCAAAGTCGGTTTGTGCCA | 1.02
CGTCCAAGGACATAGGAGGTCAGTGAAGACAGAT | 1.83
CCTCCTAGGTCATGGTCAGCTAATCTACAGTATG | 1.92
TCGATTAGGTTACCAATGGGGCATTCAGCTTTCT | 0.0109
CCTTACGGTTCACGAGGTTATAGCACGACGAGCG | 1.26
CGAATTAGGTCATCCAGGACAGTGAATACATTGA | 2.77
CCTATTAGTTGACCATAAGGGCAACCGGAGCTCG | 1.53
CGAACGAGGGCATGATTTGATAGCAAATGCCGAT | -0.278
CGAACTAGGTCAGACCAGGACAGTGAAGGATGAT | 0.741
CAGCCTAAGTCAGGGCCAGTATAGGAGGAACGTT | -0.317
GCTAGTTGGTCAGTATAAGGTCACACACCGGTCG | 5.46
CAGCCTAGGTCAGCGCCAGTATAGGAGGAACGTT | 0.498

Sequence | PBM binding z-score
ATCTCTAGGTAACTAAGTTCAGTGAATGCCGAAC | 0.66
ATCTCTAGGTAAAGATAGTACAGTGAATGCAAAT | 0.0174
AATACAGGATCATCGTAGGCCAGAGTACGCACAG | -0.259
CCTGCTGGGCCAAAAAGGTCATTGATGCCGATAA | 0.279
ATACCAAGGTGATCGCGAGGTCGTTGATACTAAC | 1.61
AGTCATAGTTCAGGACGAGGTAACGTAAAGCACG | 1.67
ATCGAAAGGTGGTGAGGTGAGTATACAGAAAGGC | 1.23
CTCGAAAGGTCGGTTGAGGAGAGTATACGGATAA | -0.262
CCGAGTAGCTTATGGGGCATTCAGGCAACGGTGA | -0.655
ATATGTAGGTTATCGGGTCGTTCAGTTTGCGCAT | 1.55
GATACCGGGTCAAGGCCAGAGTACGCGTATTGAT | 1.25
ACTAGCAGGACAAGTTTGGGTCACTCAAACAAAG | 1.42
CGTCCAATGTCAGCAGGTCAGTGAAAGCGACGTG | 0.239
CTCGAAAGGTCGTACTCAGGTGAGTATACCAAAC | 0.987
ACTATTAGTTGAGACGAGGGAAACCGATAGGTTG | -0.716
CGTCCAAGGTCATAGGAGGTCAGTGAAGACAGAT | 3.01
GCATAAAGGTAATACAAGGTGAAAGTCCGATTGT | 0.994
CTCGAAAGGTCTTGCTCAGGTGAGTATACCAAAC | 0.893
CCTAGCAGGCCAGGGTCACACAAGCATTTCGCTT | 1.54
ATCTCTAGGTAAAAGTTCAGCGAATCCCGAGGAT | 0.0924
